Test results reported in PubChem BioAssay (Tox21).
Inconclusive results are not listed. Unmarked numbers belong to inactive results. Activity calls are given as the source filed them. Calls come from the whole dose curve.

Experiment: p53 small molecule agonists, cell-based qHTS assay: qHTS cell viability counter screen (AID 1963581); note: nearly all actives have a fitted effect of over 45% in size
Conditions: p53RE-bla HCT-116 viability, ATP luminescence, 16 h; series mostly up to 66 µM; activity change, negative = cytotoxicity: at the top concentration
Description: National Center for Advancing Translational Sciences [NCATS]
Division of Preclinical Innovation [DPI]
U.S. Environmental Protection Agency [EPA]
National Institutes of Environmental Health Sciences [NIEHS]
National Toxicology Program [NTP]
U.S. Food and Drug Administration [FDA]
p53, a tumor suppressor protein, is activated following cellular insult, including DNA damage and other cellular stresses. The activation of p53 regulates cell fate by inducing DNA repair, cell cycle arrest, apoptosis, or cellular senescence. The activation of p53, therefore, is a good indicator of DNA damage and other cellular stresses. The CellSensor p53RE-bla HCT-116 cell line (Invitrogen) contains a stably integrated beta-lactamase reporter gene under control of the p53 response elements. The activation of the reporter gene under culture conditions can be detected by fluorescence intensity. This cell line was used to screen the Tox21 compound library in a 1536-well plate format and to identify agonists that activate the p53 signaling pathway. The cytotoxicity of the Tox21 compound library against the p53 RE-bla HCT-116 cell line was tested in parallel by measuring the intra cellular ATP content in the same wells.
Tox21 Assay Protocol Summary:
The p53RE-bla cells were dispensed at 4,000 cells/5 ul/well in 1536-well black wall/clear bottom plates using a Multidrop dispenser. After the assay plates were incubated at a 37 C/5% CO2 incubator for 5 hours, 23 nL of compounds dissolved in DMSO, positive controls or DMSO only was transferred to the assay plate by a pin tool. The plates were incubated at 37 C for 16 hours. After 1 uL of LiveBLAzerTM B/G FRET substrate was added using a Flying Reagent Dispenser, the plates were incubated at room temperature for 2 hours, and fluorescence intensity was measured by an Envision plate reader. For cell viability readout that measures cytotoxicity, 4 ul/well of CellTiter-Glo reagent was added into the assay plates using a Flying Reagent Dispenser. After 30 min incubation at room temperature, the luminescence intensity in the plates was measured using a ViewLux plate reader.
% is set by controls: 0 for no effect and ±100 for the full control effect; potency is the fitted concentration of half-maximal effect.

| SMILES | activity change, negative = cytotoxicity | Potency |
| --- | --- | --- |
| C=CCn1c(=O)n(CC=C)c(=O)n(CC=C)c1=O | 15.1% | – |
| CC12CCC(CC1=O)C2(C)C (stereo not given) | 27.6% | – |
| COC(=O)C1=C(C)NC(C)=C(C(=O)OC(C)(C)CN(C)CCC(c2ccccc2)c2ccccc2)C1c1cccc([N+](=O)[O-])c1 (stereo not given) | 0.803% [at 30.3 µM] | – |
| CC(C)CC(C)CC(C)CC(C)COC(=O)c1ccccc1C(=O)OCC(C)CC(C)CC(C)CC(C)C (stereo not given) | 2.71% | – |
| C=CC(=O)OCCCCCCCCCC | -0.746% | – |
| CCCCCCCC[Si](OCC)(OCC)OCC | 7.62% | – |
| CC1=NS(=O)(=O)c2cc(Cl)ccc2N1 | -11.8% [at 30.3 µM] | – |
| COC(=O)c1ccccc1Cl | 5.63% | – |
| Cc1ccc(-n2[nH]c(C)c(N=Nc3cccc(-c4cccc(C(=O)O)c4)c3O)c2=O)cc1C | 1.68% [at 30.3 µM] | – |
| CC[C@H]1OC(=O)[C@H](C)[C@@H](O[C@H]2C[C@@](C)(OC)[C@@H](O)[C@H](C)O2)[C@H](C)[C@@H](O[C@@H]2O[C@H](C)C[C@H](N(C)C)[C@H]2O)[C@](C)(O)C[C@@H](C)C(=O)[C@H](C)[C@@H](O)[C@]1(C)O | 8.06% [at 30.3 µM] | – |
| CC(C)(O)CCc1ccccc1 | 0.386% | – |
| CCOC(=O)c1ccc(I)cc1 | -11.9% | – |
| Cc1ccc(C(=O)c2ccccc2)cc1 | -5.32% | – |
| Nc1nc(CC(=O)O)cs1 | -11.1% | – |
| CC(=O)N[C@@H](CCC(N)=O)C(=O)O | 20% [at 30.3 µM] | – |
| CCOCCOCCOC(C)=O | -0.353% | – |
| C[Si](C)(CCCN)O[Si](C)(C)CCCN | -18.2% | – |
| CN1CCC(=C2c3ccccc3CC(=O)c3sccc32)CC1 | 5.74% [at 30.3 µM] | – |
| CCCCCCCCCCCCCCC1CO1 (stereo not given) | 0% | – |
| CC/C=C\CC/C=C/C(OCC)OCC | -14.5% | – |

| SMILES | activity change, negative = cytotoxicity | Potency |
| --- | --- | --- |
| CC(C)(O)c1ccc(CNC(=O)c2cccnc2Oc2ccc(F)cc2)cc1 | 14.5% | – |
| COCC(=O)Nc1c(I)c(C(=O)NCC(O)CO)c(I)c(C(=O)N(C)CC(O)CO)c1I (stereo not given) | -0.805% [at 30.3 µM] | – |
| CC(=O)Oc1cc2c(s1)CCN(C(C(=O)C1CC1)c1ccccc1F)C2 (stereo not given) | 8.46% [at 30.3 µM] | – |
| C=CCCCCCCCCC=O | 1.6% | – |
| C[C@H]1C[C@H]2[C@@H]3CCC4=CC(=O)C=C[C@]4(C)[C@H]3C(=O)C[C@]2(C)[C@@]1(O)C(=O)CO | -7.57% [at 30.3 µM] | – |
| C[N+](C)(C)CC(O)CC(=O)[O-] (stereo not given) | -8.27% [at 30.3 µM] | – |
| O=C1c2ccccc2C(=O)C1c1ccccc1 | -1.23% [at 30.3 µM] | – |
| C=CC(=O)OCC[N+](C)(C)C | -5.56% | – |
| CCCCCCCCCCCCN1CCOCC1 | -0.792% | – |
| CC(=O)CC(=O)Nc1ccc(C)cc1C | -1.31% | – |
| CCc1cccc(CC)c1N(COC)C(=O)CS(=O)(=O)O | 1.4% | – |
| CCCC(c1cc(C(C)(C)C)c(O)cc1C)c1cc(C(C)(C)C)c(O)cc1C | – | 5.83 µM (active) |
| CCCc1nn(C)c2c(=O)[nH]c(-c3cc(S(=O)(=O)N4CCN(C)CC4)ccc3OCC)nc12 | -6.69% [at 30.3 µM] | – |
| COc1ccc(-n2nc(CCC(=O)N(C)O)cc2-c2ccc(Cl)cc2)cc1 | 7.28% [at 30.3 µM] | – |
| C=COCC1CCC(COC=C)CC1 (stereo not given) | -11% | – |
| O=C(CCN1CCC(c2ccccc2)C1)c1ccc2c(c1)OCCO2 (stereo not given) | -1.09% [at 30.3 µM] | – |
| Cc1oc(=O)oc1COC(=O)[C@@H]1N2C(=O)[C@@H](NC(=O)[C@H](N)c3ccccc3)[C@H]2SC1(C)C | 0.0108% [at 30.3 µM] | – |
| c1cnc2c(n1)CCCC2 | -12.3% | – |
| CCCCCCCCCCCCCCCC[N+](C)(C)CCN(Cc1ccc(OC)cc1)c1ncccn1 | -24.2% [at 30.3 µM] | – |
| COc1ccc(C)cc1[N+](=O)[O-] | 9.51% | – |
